# Several values for one entry are separate records, joined by “and”; a condition that tells them apart may be missing. Equal entries are not always repeated. The panel holds about 83,000 compounds, 20% with a hit somewhere; the sample as a whole holds those more often.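 For each line, cells grew in 96-well plates with the test compound present at a single concentration for 48 hours.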 Activity calls are given as the source filed them. How the source made its calls: active means growth percent below 10; inactive means the rest.
# Experiments:
# Test in all cases: NCI-60 one-dose screen, 48 h (100 = growth as untreated, 0 = no growth, -100 = all killed)
# Conditions in all cases: 10 µM unless noted
# UACC-62 melanoma = system: UACC-62 melanoma
# TK-10 renal = system: TK-10 renal
# SK-MEL-28 melanoma = system: SK-MEL-28 melanoma
# EKVX NSCLC = system: EKVX NSCLC
# CAKI-1 renal = system: CAKI-1 renal
smiles,measurement,setting,value
CCOc1cc2c(cc1O)C=C[C@@H]1[C@@H]2CC[C@]2(C)[C@@H](O)CC[C@@H]12,growth,UACC-62 melanoma,-65.7% [100 µM] (active) and -100% [100 µM] (active)
same,growth,TK-10 renal,-4.09% [100 µM] (active) and -100% [100 µM] (active)
CCCCCC(O)(CCCCC)CCCCCCCCC1=C(O)c2ccccc2C(=O)C1=O,growth,UACC-62 melanoma,-74.8% [100 µM] (active) and -14.4% [100 µM] (active)
same,growth,TK-10 renal,0.969% [100 µM] (active) and -7.87% [100 µM] (active)
CC1(C)Oc2ccc3c(=O)cc(-c4ccc(F)cc4)oc3c2C1C(=O)O (configuration not stated),growth,UACC-62 melanoma,78.1% [100 µM] (inactive) and 87.8% [100 µM] (inactive)
same,growth,TK-10 renal,100% [100 µM] (inactive) and 99.3% [100 µM] (inactive)
CCCCCCCCCCCCC/C=C/[C@H]1[C@@H](C(=O)OC)N1S(=O)c1ccc(C)cc1 (some centres not stated),growth,UACC-62 melanoma,64.8% [100 µM] (inactive) and 3.51% [100 µM] (active)
same,growth,TK-10 renal,107% [100 µM] (inactive) and 52.5% [100 µM] (inactive)
N#CC1(C#N)N[C@@H](c2ccsc2)[C@H]2C(=O)N(c3ccccc3)C(=O)[C@H]21,growth,UACC-62 melanoma,23.2% [100 µM] (inactive) and 0.172% [100 µM] (active)
same,growth,TK-10 renal,55.7% [100 µM] (inactive) and 30.9% [100 µM] (inactive)
COc1ccccc1-c1n[nH]c(-c2ccccc2O)n1,growth,UACC-62 melanoma,62.2% [100 µM] (inactive) and 50.3% [100 µM] (inactive)
same,growth,TK-10 renal,84.4% [100 µM] (inactive) and 32.7% [100 µM] (inactive)
C=C(C)C(=O)OC1CC2(C)OC(=CC2=O)C(C)CC2OC(=O)C(=C)C12 (configuration not stated),growth,UACC-62 melanoma,-97% [100 µM] (active)
same,growth,TK-10 renal,-96.8% [100 µM] (active)
COc1cc(C)c2c(c1C=O)Oc1c(c(C)c(O)c3c1C(O)OC3=O)OC2=O (configuration not stated),growth,UACC-62 melanoma,-82.4% [100 µM] (active) and 98.2% [100 µM] (inactive)
same,growth,TK-10 renal,-0.673% [100 µM] (active) and 99.4% [100 µM] (inactive)
CCOC(=O)COc1cc(-c2ccccc2)nc2cc(F)ccc12,growth,UACC-62 melanoma,67.3% [100 µM] (inactive) and 60.3% [100 µM] (inactive)
same,growth,TK-10 renal,95.9% [100 µM] (inactive) and 90.1% [100 µM] (inactive)
N#Cc1n[nH]n(-c2ccccc2)c1=O,growth,UACC-62 melanoma,91.7% [100 µM] (inactive) and 100% [100 µM] (inactive)
same,growth,TK-10 renal,115% [100 µM] (inactive) and 107% [100 µM] (inactive)
CC1CC(C(=O)OC2OC(COC3OC(CO)C(OC4OC(C)C(O)C(O)C4O)C(O)C3O)C(O)C(O)C2O)C2CCC3(C)C(=CCC4(C)C3CCC3C(C)(CO)C(O)C(O)CC34C)C2C1C (configuration not stated),growth,UACC-62 melanoma,-93.3% [100 µM] (active) and -100% [100 µM] (active)
same,growth,TK-10 renal,-65.8% [100 µM] (active) and -100% [100 µM] (active)
CCOC(=O)C(=O)C(CCC(=O)c1ccc2ccccc2c1O)C(=O)OCC (configuration not stated),growth,UACC-62 melanoma,85.4% [100 µM] (inactive) and 81.5% [100 µM] (inactive)
same,growth,TK-10 renal,125% [100 µM] (inactive) and 106% [100 µM] (inactive)
Clc1ccc(C2C3COc4ccccc4C3=NN2c2ccccc2)cc1 (configuration not stated),growth,UACC-62 melanoma,37.4% [100 µM] (inactive) and 0.301% [100 µM] (active)
same,growth,TK-10 renal,77% [100 µM] (inactive) and 31.3% [100 µM] (inactive)
Cc1ccc2c(sc(-c3ccc4c(c3)sc(-c3ccc5c(c3)sc(-c3ccc(N(C)C)cc3)[n+]5C)[n+]4C)[n+]2C)c1S(=O)(=O)O (tested in a mixture with another compound),growth,UACC-62 melanoma,48.6% [100 µM] (inactive) and 10.5% [100 µM] (inactive)
same,growth,TK-10 renal,106% [100 µM] (inactive) and 47.3% [100 µM] (inactive)
COC(=O)C1CCC(=O)N1CN(C(C)=O)c1cccc(O)c1 (configuration not stated),growth,UACC-62 melanoma,74.6% [100 µM] (inactive) and 102% [100 µM] (inactive)
same,growth,TK-10 renal,77.3% [100 µM] (inactive) and 106% [100 µM] (inactive)
CC(C)CCCC(C)[C@H]1CC[C@H]2[C@@H]3CC[C@H]4C[C@@H](CCC=C(c5cc(Cl)c(O)c(C(=O)O)c5)c5cc(Cl)c(O)c(C(=O)O)c5)CC[C@]4(C)[C@H]3CC[C@]12C (some centres not stated) (tested in a mixture with another compound),growth,UACC-62 melanoma,72.7% [50 µM] (inactive) and 21% [50 µM] (inactive)
same,growth,TK-10 renal,179% [50 µM] (inactive) and 2.06% [50 µM] (active)
COC(=O)C(/C(=N/NC(N)=O)C(=O)Nc1ccc(C)cc1)c1nc2ccc([N+](=O)[O-])cc2[nH]c1=O (configuration not stated),growth,UACC-62 melanoma,61.4% [100 µM] (inactive) and 23.2% [100 µM] (inactive)
same,growth,TK-10 renal,111% [100 µM] (inactive) and 43.2% [100 µM] (inactive)
O=C1c2ccccc2-c2c1c1ccccc1c(=O)n2-c1cccnc1,growth,UACC-62 melanoma,35.8% [100 µM] (inactive) and 0.376% [100 µM] (active)
same,growth,TK-10 renal,59.8% [100 µM] (inactive) and -34% [100 µM] (active)
O=C(Nc1cccc(NC(=O)C(=O)C2CCC3=C(Sc4ccccc4N3)C2=O)n1)C(=O)C1CCC2=C(Sc3ccccc3N2)C1=O (configuration not stated),growth,UACC-62 melanoma,50.7% [100 µM] (inactive) and -46.3% [100 µM] (active)
same,growth,TK-10 renal,103% [100 µM] (inactive) and 15.7% [100 µM] (inactive)
CC1CC(=O)N(N(C)C)C2(C#N)C(=O)N=C(N)C12C#N (configuration not stated),growth,UACC-62 melanoma,-84.2% [100 µM] (active) and -92.9% [100 µM] (active)
same,growth,TK-10 renal,-31.9% [100 µM] (active) and -94.2% [100 µM] (active)
C=C1C(=O)O[C@H]2C[C@@]3(C)[C@H](O)CCC(=C)[C@@H]3[C@@H](OC(C)=O)[C@H]12,growth,UACC-62 melanoma,-98.5% [100 µM] (active) and -92.2% [100 µM] (active)
same,growth,TK-10 renal,-98% [100 µM] (active) and -95.5% [100 µM] (active)
Cc1ccc(/C=N/Nc2nncc3ccccc23)s1,growth,UACC-62 melanoma,6.4% [100 µM] (active) and 1.47% [100 µM] (active)
same,growth,TK-10 renal,105% [100 µM] (inactive) and 21.6% [100 µM] (inactive)
N#C/C=C1\C=CC(O)C(O)C1OC1OC(CO)C(O)C(O)C1O (configuration not stated),growth,UACC-62 melanoma,95% [100 µM] (inactive) and 88.4% [100 µM] (inactive)
same,growth,TK-10 renal,97.1% [100 µM] (inactive) and 93.8% [100 µM] (inactive)
NC(N)=Nc1ccc(CC(N)C(=O)O)cc1 (configuration not stated),growth,UACC-62 melanoma,89% [12.5 µM] (inactive) and 94.1% [12.5 µM] (inactive)
same,growth,TK-10 renal,107% [12.5 µM] (inactive) and 111% [12.5 µM] (inactive)
Nc1ccn(C2OC(CO)C(O)C2O)c(=O)n1 (configuration not stated),growth,SK-MEL-28 melanoma,58.1% (inactive) and 105% (inactive) and 110% (inactive)
same,growth,EKVX NSCLC,99.2% (inactive) [middle of 4 runs]
same,growth,CAKI-1 renal,26.9% (inactive) and 4.29% (active) and 95.4% (inactive)
Cc1ccc(/C=N/Nc2ccccn2)s1,growth,UACC-62 melanoma,74.5% [100 µM] (inactive) and 87.7% [100 µM] (inactive)
same,growth,TK-10 renal,147% [100 µM] (inactive) and 60.9% [100 µM] (inactive)
Cn1c2c(c3ccccc3c1=O)C(=O)c1ccccc1-2,growth,UACC-62 melanoma,27.3% [100 µM] (inactive) and -100% [100 µM] (active)
same,growth,TK-10 renal,-92.2% [100 µM] (active) and -100% [100 µM] (active)
C/C(O)=C/c1nc2sc(C)c(C)c2c(=O)s1,growth,UACC-62 melanoma,19.1% [100 µM] (inactive) and 37.1% [100 µM] (inactive)
same,growth,TK-10 renal,50.2% [100 µM] (inactive) and 46.7% [100 µM] (inactive)
CC(C)O/N=C/c1cc(NC(=S)OC(C)C)ccc1Cl,growth,UACC-62 melanoma,13.4% [100 µM] (inactive) and 21.6% [100 µM] (inactive)
same,growth,TK-10 renal,53.5% [100 µM] (inactive) and 36.1% [100 µM] (inactive)
Cc1ccc(NC2=N/C(=C/c3ccccc3)C(Cl)=N2)cc1,growth,UACC-62 melanoma,27.6% [100 µM] (inactive) and 12% [100 µM] (inactive)
same,growth,TK-10 renal,82.6% [100 µM] (inactive) and -17.1% [100 µM] (active)
CCC1OC2(C)CC(C#N)(C#N)C1(C#N)C(=N)O2 (configuration not stated),growth,UACC-62 melanoma,34.6% [100 µM] (inactive)
same,growth,TK-10 renal,92.1% [100 µM] (inactive)
Cc1ccc(/C=N/Nc2nc3ccccc3s2)s1,growth,UACC-62 melanoma,45% [100 µM] (inactive) and 40.5% [100 µM] (inactive)
same,growth,TK-10 renal,14.8% [100 µM] (inactive) and 8.44% [100 µM] (active)
COc1cc2c(cc1-c1coc3cc(O)ccc3c1=O)OCO2,growth,UACC-62 melanoma,58.8% [100 µM] (inactive) and 55% [100 µM] (inactive)
same,growth,TK-10 renal,81.2% [100 µM] (inactive) and 3.05% [100 µM] (active)
NNc1[nH]c(=S)[nH]c1C(N)=O,growth,UACC-62 melanoma,98.3% [100 µM] (inactive) and 90.9% [100 µM] (inactive)
same,growth,TK-10 renal,121% [100 µM] (inactive) and 111% [100 µM] (inactive)
O=C(O)COc1cc(-c2ccccc2F)nc2cc3c(cc12)OCO3,growth,UACC-62 melanoma,83.2% [100 µM] (inactive) and 64.8% [100 µM] (inactive)
same,growth,TK-10 renal,113% [100 µM] (inactive) and 102% [100 µM] (inactive)
N#Cc1nc(C(F)(F)F)oc1N,growth,UACC-62 melanoma,57.6% [100 µM] (inactive) and 93.3% [100 µM] (inactive)
same,growth,TK-10 renal,79% [100 µM] (inactive) and 98.6% [100 µM] (inactive)
C=C(C)C1CC2(C)C(C)CC(OC(=O)/C(C)=C\C)CC2C(OC(=O)/C(C)=C\C)C1O (configuration not stated),growth,UACC-62 melanoma,5.5% [100 µM] (active)
same,growth,TK-10 renal,34.6% [100 µM] (inactive) and 71% [100 µM] (inactive)
COc1ccc(-c2nc3ccccc3c(=S)n2OC(C)=O)cc1,growth,UACC-62 melanoma,-63.4% [25 µM] (active) and -95.7% [25 µM] (active)
same,growth,TK-10 renal,47% [25 µM] (inactive) and -21.7% [25 µM] (active)

# From PubChem BioAssay (NCI)
